NS1 inh – influenza NS1 inhibition. Potency, µM (series often up to 46.1 µM), for the others: top-dose activity, positive = more growth. 270,000 tested, 0.4% active; calls by dose curve; also: actives are rising curves; nearly all actives have a fitted effect of over 50% in size
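In this qHTS, NS1 from influenza A is expressed in budding yeast, where it slows growth. Cells are switched from glucose to 2% galactose medium (pH 6.0, -URA), treated with compound, and growth recovery is read at OD600.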
Sm TGR inh – blocks Schistosoma mansoni thioredoxin glutathione reductase. purified TGR, DTNB reduction, TNB absorbance 405 nm. Potency, µM (titrated, usually from 114 µM), without a hit: at the top dose activity change, negative = inhibition, actives largely listed as inhibitors. 360,000 tested, 3% active; also: % is scaled to controls: 0 for no effect and ±100 for the full control effect; nearly all actives have a fitted effect of over 60% in size
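TGR 20 nM + NADPH 100 uM (dispensed conc.), cpd preinc 15 min RT; start with NADPH (500 uM addition) then DTNB (15 mM addition). Kinetic TNB absorbance, 405 nm filter. Four-parameter Hill fit across titration.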
Pf growth 48h – P. falciparum growth inhibition at 48 hours (one generation); 310,000 tested, 5.9% active; AID 504832; P. falciparum luciferase growth in erythrocytes, 48 h; Potency, µM (doses to about 28.7 µM), inactives show at the top dose activity change, negative = inhibition, most hits filed as inhibitors; also: % is scaled to controls: 0 for no effect and ±100 for the full control effect
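In quantitative HTS format, infected erythrocytes bearing luciferase-reporter parasites were treated for a single generation at 37 C. Luminescence after adding detection reagent served as the growth measure.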
AMA1-RON2 inh – inhibitors of Plasmodium falciparum AMA1-RON2 interaction; AlphaScreen AMA1-biotinylated RON2 peptide binding; Potency, µM (doses to about 58.2 µM), inactives show at the highest dose activity change, negative = inhibition, actives largely listed as inhibitors; 360,000 tested, 0.2% active;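 also: 0% = vehicle wells and -100% = peptide control; nearly all actives have a fitted effect of over 45% in size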
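AMA1 (3D7) with his tag at 25 nM final met compounds first, then biotinylated RON2 peptide at 25 nM; detection used donor plus acceptor beads, 10 µg/mL apiece, read by AlphaScreen after 30 min at room temperature.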
Pf growth 96h – P. falciparum growth inhibition at 96 hours; Potency, µM (doses to about 28.7 µM), without a hit: at the highest dose activity change, negative = inhibition, usual class: inhibitors; 320,000 tested, 6.9% active; P. falciparum luciferase reporter growth, 96 h; also: % is scaled to controls: 0 for no effect and ±100 for the full control effect
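96 h incubation, 37 C, 5% CO2, of luciferase-reporter P. falciparum-infected RBCs (2% hematocrit, 0.05% parasitemia final) with test compounds; endpoint luminescence.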
Numbers without * were called inactive; ? = inconclusive; . = no result shown. The list is not random: actives were taken first. Their share in the collection is about 11%. Unless noted, calls follow the shape of the dose curve; as a rule, active = well fitted curve in the direction sought with a large enough effect; inconclusive = small, poorly fitted or top-dose-only effect, or another doubt; inactive = no such curve, though single readings can be large; an effect the other way counts as inactive or inconclusive. Potency is read from the fitted curve at half-maximal effect.

SMILES	NS1 inh	Sm TGR inh	Pf growth 48h	AMA1-RON2 inh	Pf growth 96h
CCOC(=O)C1=C(Cn2cnc3ccccc32)NC(=O)NC1c1cc(C)ccc1C (centres undefined)	-49%	?	?	-1%	?
COc1ccc(C(=O)N2CC3(CC(c4cccc(NC(=O)COc5ccc(Cl)cc5)c4)=NO3)C[C@@H]2C(N)=O)cc1 (some centres undefined)	-31%	-5%	10µM*	-2%	12µM*
Nc1c2c(nc3ccccc13)CCN(Cc1ccccc1)C2	-3%	2%	?	3%	8.3µM*
COC(=O)[C@@]1(Cc2ccc(F)cc2)[C@H]2c3cc(C(=O)N(C)C)[nH]c3C[C@H]2CN1C(=O)c1ccccc1	1%	-16%	13µM*	-1%	13µM*
COc1cc(CN2CCCC(CO)(Cc3ccccc3)C2)ccc1O (centres undefined)	?	-29%	16%	-17%	10µM*
Cc1ccc(NC(=O)/C=C/c2ccc(C)o2)c(C)c1	.	7.9µM*	.	.	.
COc1ccc(C(C)NC(=O)CC23CC4CC(CC(C4)C2)C3)cc1 (centres undefined)	-84%	3%	?	18%	1%
Cc1coc2cc3oc(=O)c(CCC(=O)NCCCN4CCOCC4)c(C)c3cc12	10%	-19%	2%	-2%	-10%
Cc1ccc(C(=O)NCC(=O)Nc2ncccc2C)s1	.	6%	37%	-1%	56%
O=S(=O)(CCN1CCCCC1)Oc1ccc(Cl)cc1Cl	-4%	0.45µM*	-2%	16%	9%
O=[N+]([O-])c1ccc(/C=N/NC(=S)Nc2ccccc2)o1	-9%	?	5%	25%	-14%
C=CCOc1cccc(C(=O)N2CCC(CCC(=O)NC3CC3)CC2)c1	2%	0%	-7%	-13%	?
CCOc1cc(CNc2ccc(S(N)(=O)=O)cc2)ccc1OCC(=O)NC(C)(C)C	2%	-11%	21%	-11%	?
CC(C)CC(=O)Nc1ccc(C(=O)CN2CCN(c3ccc(O)cc3)CC2)cc1	5%	5.6µM*	-17%	-7%	-11%
Cc1ccc(S(=O)(=O)N2C[C@H]3[C@H]4C(=O)N(c5ccccc5)C(=O)[C@H]4C[C@H](OC(=O)NC4CC4)[C@@]3(O)C2)cc1	.	.	.	4%	.
CCN(CC)S(=O)(=O)c1ccc(N2CCOCC2)c(NC(=O)c2cc(-c3ccccn3)nc3ccccc23)c1	.	-6%	1.9µM*	6%	8.3µM*
O=C(CC(Sc1ccc(Br)cc1)C(=O)O)c1ccc(F)cc1 (centres undefined)	-35%	0.63µM*	.	32%	?
CC(C)Oc1ccc(S(=O)(=O)N2CCOCC2)cc1NC(=O)Cc1cccs1	.	0%	13µM*	1%	?
Cc1cc(Cl)ccc1NS(=O)(=O)c1c(C)[nH]c(=O)[nH]c1=O	3%	-6%	23%	-1%	9%
COc1cc(C(C[N+](=O)[O-])c2c(N)n(C)c(=O)n(C)c2=O)ccc1O (centres undefined)	-32%	-31%	0%	-11%	-19%
O=C(CCl)Nc1cccc(S(=O)(=O)NC2=NCCC2)c1	-42%	6.3µM*	3.3µM*	-6%	4.7µM*
CCCn1c(CCC(=O)O)ccc1-c1ccccc1	.	-30%	0%	-9%	-14%
COc1cccc(-c2nn(-c3ccccc3)cc2CN(C)C(C)c2ccncn2)c1 (centres undefined)	0%	0%	?	22%	?
CCCS(=O)(=O)NC(=O)C1(C)CCCN(C(=O)CCc2cccs2)C1 (centres undefined)	.	.	.	-4%	.
CCNc1ccc(S(=O)(=O)N2CCCCC2)cn1	.	-16%	-19%	-2%	-17%
Cc1ccc(C(=O)NC(=S)Nc2ccc(S(=O)(=O)N3CCN(C)CC3)cc2)cc1	18%	28µM*	?	12%	?
CCOC(=O)[C@H]1[C@H]2COc3cc(OC)ccc3[C@@H]2N2C(=O)c3cc(C)ccc3NC(=O)[C@@]12C	.	2%	4.7µM*	-4%	2.3µM*

Screening results: PubChem BioAssay, National Center for Advancing Translational Sciences (NCATS)
